In PubChem BioAssay AID1159506 (National Center for Advancing Translational Sciences (NCATS), 2015):
In all, about 59,000 sequences were measured (the read-out: median about -0.00055, lowest 2% from about -2 on). The entries come from a sample that favours the lowest values as a whole.

Assay: Identification of proteins required for the processing of the EWS-FLI1 nascent transcript;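 further: robust z of luciferase light less the median z of siRNAs with the same seed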
Conditions: TC32 Ewing sarcoma NR0B1-luc vs CMV-luc (EWS-FLI1 target promoter against control promoter), 48 h; screened at 20 nM (by protocol)
How it was run: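 Three siRNAs per gene, each in a separate well at 20 nM, were transfected into TC32 cells bearing either reporter construct. Luminescence was measured two days on, and per-gene comparison relied on seed-corrected Z values.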
Sequence AUUGUUUGUGGUAUUGUAG against CRHR1 has a seed-corrected z-score of 0.211.
In the case of UUUGUUACAAGCACCUACU against LOC730179, the seed-corrected z-score is reported as 0.536.
Work on GAUAGUUGUAGGGUGUGGC against NDUFA3P3 yielded a seed-corrected z-score of 0.165.
With UCAAUCUCAACGGUCACCG against NLRP1 the seed-corrected z-score was 1.3.
Work on UGUGGUCAAAGAGGAGAUG against SH3TC2 yielded a seed-corrected z-score of -2.8.
Work on AGCAGUAUAAAACAGGAGC against TIPARP yielded a seed-corrected z-score of 0.177.
AAUUAGAUUACCUAAACAC against CDKL2 gave a seed-corrected z-score of 0.926.
UUAAUUCUAUUCGAUCAUC against MNS1 gave a seed-corrected z-score of 0.033.
Work on UAUGCUAAGGUAGCAGUUG against RNF133 yielded a seed-corrected z-score of 0.16.
UCAAUGCCUCUGAUUGUUG against SPATA31D5P showed a seed-corrected z-score of -1.51.
In the case of UUUCGUAACCCUUCUGGGC against GNPTAB, the seed-corrected z-score is reported as 0.263.
For AUAGAAUCGAUGGAAGUCC against CAMK2A, the seed-corrected z-score was 0.247.
UGAGAGAUAAUUUUGGGAG against SPDYC showed a seed-corrected z-score of -12.8.
Work on UUGGAGCACUGUAAAGGCC against ZFP14 yielded a seed-corrected z-score of 0.456.
UAAUGUCUAAGGAAGAUUU against ZBTB8A gave a seed-corrected z-score of 0.693.
UCUAUUUUGACCGAGUAUG against CKAP4 showed a seed-corrected z-score of 0.169.
Sequence AUAGUUAUUCUUGUCGGGC against HVCN1 has a seed-corrected z-score of -0.696.
Sequence UAUCGAUUUGGGUCGUAGC against GNL1 has a seed-corrected z-score of 0.128.
AAGCUGAUAAUAGGCUUUC against DNAJA3 gave a seed-corrected z-score of -0.565.
Sequence UAUGAUUUAAUCACCUCCU against LOC653513 has a seed-corrected z-score of 0.00911.
UGUAUCUCGAUCUUCACCG against STRN gave a seed-corrected z-score of -0.0881.
GAGCCGAACACCACUAUGG against SYNGR1 showed a seed-corrected z-score of -0.617.
Work on UUCUGAAACAAGCCCUUGC against CCDC103 yielded a seed-corrected z-score of -2.08.
For UUCUGCAUCAUAAUUGUCG against ADPRHL1, the seed-corrected z-score was -0.679.
UAGUCGAUUAAACAGAGCC against RBPJ gave a seed-corrected z-score of 0.0342.
For UCUGCGACUCCUGUUCUGC against WRBP1, the seed-corrected z-score was 0.0575.
UUCACGGUCACAUUGCGCG against MAG showed a seed-corrected z-score of -0.22.
With UUGCAAUUGAAUUCACAGC against SRI the seed-corrected z-score was -0.0706.
Sequence UACAUUGAAGCCUAUGGUU against ARF5 has a seed-corrected z-score of 0.767.
In the case of UUCUAAACAACUCUUGGAC against RPUSD4, the seed-corrected z-score is reported as -0.962.
Work on UGGUUUGUCAGCGGGAUUC against MINK1 yielded a seed-corrected z-score of -2.53.
UAUAGUAAUCAGCUAGUGG against MED6 gave a seed-corrected z-score of -3.7.
For UCCGAGUCAAUACUGUAUC against UIMC1, the seed-corrected z-score was 0.162.
AACGAUGAUAGAAUUUACG against CLEC16A showed a seed-corrected z-score of -2.32.
Work on UCACUGUAUCUAAUAAAGC against FRG1JP yielded a seed-corrected z-score of -0.744.
Work on UUCUGGUUAGUCAUAUUGG against HDAC1 yielded a seed-corrected z-score of -0.41.
For UCUGUUUCUCGCGCACUCG against COX7A1, the seed-corrected z-score was 0.0308.
In the case of UUACAUCCAAUUGUAAAGG against C5orf22, the seed-corrected z-score is reported as -2.74.
With UUUCGAUUUAAAAGAGCCC against RALGPS1 the seed-corrected z-score was 1.28.
In the case of UUAUUGAUGCGUUGAUUUG against CCDC88C, the seed-corrected z-score is reported as 0.00274.
With UUGGUUAUUCGAAGAGCUG against ME1 the seed-corrected z-score was -0.246.
In the case of UUAGGUAACGGAAACGGGC against LDHC, the seed-corrected z-score is reported as 0.562.
Work on UAUAGGCCUGCUGAGAUCG against GALT yielded a seed-corrected z-score of 0.826.
In the case of UUCACAACAGGGUGGAGCC against FAM110A, the seed-corrected z-score is reported as -0.481.
Work on AACUGGGACUUGUUUUACC against FAM83F yielded a seed-corrected z-score of 0.219.
Sequence UUUUUCUCGAUCUGCUUCC against CCDC64 has a seed-corrected z-score of -2.13.
For UUGGGAUAAUGAUUGUUAC against OR10AG1, the seed-corrected z-score was -0.676.
In the case of UUUGCUAUCAGGGAACAUC against SPRR2B, the seed-corrected z-score is reported as -0.452.
For AAGCCUAUGAUGAUCACUG against C3orf52, the seed-corrected z-score was -0.911.
UUUGAGGCCGUUGAGGGUG against ELAVL3 gave a seed-corrected z-score of -0.487.
UUUGGGCAGAUAGAAGGAG against ADAMTS15 showed a seed-corrected z-score of 0.203.
Work on UAUCCAUUUUCCUCUAUCC against FGF10 yielded a seed-corrected z-score of -0.261.
UAUUCUGUAGGCUCAAAAC against KRTAP4-11 showed a seed-corrected z-score of -3.43.
In the case of AAUCAUAACUGUCAUAUCC against DSPP, the seed-corrected z-score is reported as 0.304.
In the case of AAUGGAUUCAGUUACUUGC against TACSTD2, the seed-corrected z-score is reported as -0.0397.
Work on AGAUCUAAUAACAAUAAGC against EIF2S3 yielded a seed-corrected z-score of -2.28.
Sequence UAGGAUGGAACAUCAAUCU against WASH5P has a seed-corrected z-score of -2.88.
Work on UCCGUUCACAUUCAGGAUC against SLC6A16 yielded a seed-corrected z-score of -0.88.
With UUUGGUAACCUCUAGGUGC against RUFY2 the seed-corrected z-score was 0.0818.
With UCCUUGUACACGGCCAGCU against PCED1CP the seed-corrected z-score was 0.3.
With UAGGAUUAAAUUAAUCCUC against GNE the seed-corrected z-score was -0.0404.
UUUCUUAGGUGUAUUGACC against PRDX1 showed a seed-corrected z-score of -1.23.
Work on UCUGGUAUCAGAAAGUUCG against BBS7 yielded a seed-corrected z-score of -0.128.
Sequence AGUUGUAGAAGAACGAAUC against PSMD2 has a seed-corrected z-score of -3.28.
Work on AUAGGUACCAGGUAUGAGC against FOXM1 yielded a seed-corrected z-score of 0.087.
UAGACUAGAAUGGUCACUC against DDIAS showed a seed-corrected z-score of 0.728.
UAUCUUGCUGGUGUGUGUG against MAX showed a seed-corrected z-score of -0.878.
For UCCUUGUAGAGCUUGAUGG against TOP3B, the seed-corrected z-score was 1.26.
Sequence UGUGCGACUGGAGAAUGCG against KRT81 has a seed-corrected z-score of -0.00183.
In the case of AAUCUAAUAGGAUUUGUUA against CTBP2, the seed-corrected z-score is reported as -0.167.
With UUGAGGGCAGAAGUACACU against FAM231D the seed-corrected z-score was -0.76.
For AUAGGUAUCAGGCACCCAG against GABRB2, the seed-corrected z-score was 1.35.
In the case of UAGAUGUUGACGCCCAUGG against MRPL54, the seed-corrected z-score is reported as 0.63.
Work on AUACAUCCGAUUAAGAGGC against SERINC5 yielded a seed-corrected z-score of -2.74.
For UGGUUAUUAACCACGAAAC against DACH2, the seed-corrected z-score was -2.55.
Work on AUAUCAUUUACUGACAUAG against DNAJB4 yielded a seed-corrected z-score of -0.41.
With UAAGAUCCGAGUCACUAUC against RPH3AL the seed-corrected z-score was -0.639.
With AAAGCUCUUCUAAUGAUAG against CMPK2 the seed-corrected z-score was 1.05.
In the case of UGCAUAGACAAGGCAGUCG against ZNRF2, the seed-corrected z-score is reported as -2.35.
Sequence UUCAUAUAUGAGUCAAUGG against HMG20A has a seed-corrected z-score of 0.779.
With UCUCCAUAAACAUACAGGC against LACE1 the seed-corrected z-score was 1.68.
Sequence UUCGUUCAGUGGGUUGUCC against SYNGR1 has a seed-corrected z-score of -0.497.
Sequence UUCGAACUAAGGCACGAGC against ABCB5 has a seed-corrected z-score of -0.392.
UUUAGCUCUGGAACAAUGC against SLC38A1 showed a seed-corrected z-score of 0.0432.
With UAGUGGAUGUCAAACGAGG against CTSD the seed-corrected z-score was 0.501.
UCCAGUAACAAUUAAUGCC against LRRC37A showed a seed-corrected z-score of 0.451.
For ACAGCUAUAAAGGUGAUCC against MTMR1, the seed-corrected z-score was -2.56.
Work on UACAGGGUCAGGGAGAGGU against PTPN6 yielded a seed-corrected z-score of -2.18.
Work on UUCUCGUCUAGUUUGCAUC against SH3RF3 yielded a seed-corrected z-score of 0.155.
UGUAUAGUCAUGAUAAUGU against LOC643784 gave a seed-corrected z-score of -0.459.
Sequence UCUCUUGCUUGGAGGAAGC against ZNF174 has a seed-corrected z-score of 0.443.
Sequence UGGUGAUUCAGAUAGCUGG against ARHGAP11A has a seed-corrected z-score of -0.84.
Work on GAUGGAGGUGCCAUGGUUG against ZSWIM3 yielded a seed-corrected z-score of -0.304.
AAUGUAUCUAAGCAACUUC against DDIAS showed a seed-corrected z-score of -0.473.
Sequence UGAUUGGUUACUGCCCAGG against TAS2R20 has a seed-corrected z-score of -4.87.
Work on UAGCUGUGUGGAUCAGUGC against LOC642502 yielded a seed-corrected z-score of -2.62.
Work on AGACUUGCGAACAUGAUUC against CGGBP1 yielded a seed-corrected z-score of 0.518.
Sequence UUAGGGUCCCUCAUCUUCA against LOXL4 has a seed-corrected z-score of 0.627.
Work on UAUAGAGCUGCCGUCUCCG against ESRP2 yielded a seed-corrected z-score of -0.989.
UUUCGUCAACAGUUCAAUC against USP34 gave a seed-corrected z-score of -0.287.
Work on UGUCCAUAAACAGUAAAGG against ZNF30 yielded a seed-corrected z-score of -2.51.
AAAGAUGCAACCAAUGCUC against CDK3 gave a seed-corrected z-score of -0.134.
Sequence UUGUGGUCAAUGCCCUUGG against UBIAD1 has a seed-corrected z-score of -0.444.
With UCAAUAACCAUGAAGAUGC against FAM162A the seed-corrected z-score was 0.76.
In the case of UGACGAAAUAGUAGAAGUG against MOB3A, the seed-corrected z-score is reported as -0.387.
Sequence ACCCUUAUGAAUUACACCC against PSMD1 has a seed-corrected z-score of -4.24.
Work on UCCGGAAGUACUGUCGAAG against PPP2R1A yielded a seed-corrected z-score of -0.186.
For UUAUUUAUUCCGUUCAUAU against UBE2V2, the seed-corrected z-score was -3.25.
In the case of UUACGUUCAGAGUCUAUCG against C17orf75, the seed-corrected z-score is reported as 0.0852.
For UCUUCGUUCUUGUCGAUCU against MED15, the seed-corrected z-score was 2.07.
ACAGUUAAGACACCACUCC against FXN gave a seed-corrected z-score of 1.1.
Work on UCUAUUACUUUCACAAUGC against KDM6A yielded a seed-corrected z-score of -0.344.
AAAGUCAGCACUUCGAUCC against MCTP1 showed a seed-corrected z-score of -2.38.
Work on UUCCUCUUCACCACGGUGU against CNNM3 yielded a seed-corrected z-score of -0.123.
Sequence UCCUAUAGCAGAAUAUUCC against PVRL3 has a seed-corrected z-score of -0.846.
With UUAGCAUGAUGAUCAAGGC against LIN28B the seed-corrected z-score was 0.22.
For UCAGGUACGACUUUCGAUA against C1orf109, the seed-corrected z-score was -1.21.
UGUAGAAUGAGUAGGCGGC against NMT2 showed a seed-corrected z-score of -0.0232.
In the case of UUAUCUAUAACAGAGUAUG against DCBLD2, the seed-corrected z-score is reported as 0.479.
For UCUCUUUAUGCAGCUGACA against LTF, the seed-corrected z-score was -2.1.
Work on UAUUAUUCGACUCAUGGUC against EFCAB2 yielded a seed-corrected z-score of -2.54.
UUCCUAGAAACCCAGACUG against SPATA31E1 gave a seed-corrected z-score of -3.97.
In the case of AUCCCUUCAAUGGCCAUCC against ECHDC2, the seed-corrected z-score is reported as -0.995.
Sequence UGAGUAGAUGAUCUUGUCG against GNA11 has a seed-corrected z-score of 0.913.
UCGUGAUUACGUUAAGUGC against CCNH gave a seed-corrected z-score of 0.304.
Work on AAAACUUCAAAUACCAUGC against SRPK1 yielded a seed-corrected z-score of -1.05.
In the case of AAACGAAAAAUGAACACUC against POU3F1, the seed-corrected z-score is reported as 0.371.
Sequence UGUCUUCUAAAGUAAGUGG against ZNF77 has a seed-corrected z-score of -2.26.
Sequence UUUCAGCUAAUGCAUUUUG against VIP has a seed-corrected z-score of -3.11.
In the case of UCUAGUAACUCCAUAAGUU against NAA20, the seed-corrected z-score is reported as 0.8.
UCUCGUAUGAUAUAAUCUC against HCN1 showed a seed-corrected z-score of 0.749.
In the case of UCACCUUGAAGCUAUAACC against ERCC3, the seed-corrected z-score is reported as 0.757.
With UGCGGAUACAGAUCACUCC against WDR87 the seed-corrected z-score was -2.28.
